The values that follow come from PubChem BioAssay.

One assay concerns the target Albumin (Bos taurus) (UniProt P02769). As to the kind of experiment: bovine serum albumin binders on microarray, profiling panel, artefact control for SMM control protein annotation, biochemical, small-molecule microarray, Alexa647 label, 635/667 nm fluorescence (AID 1118).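 Note: score merges 667 nm emission intensity and signal-to-noise per printed compound spot.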 To be noted: BSA-A647 binding, fluorescence 635 nm, higher = more signal.
Assay [1] can be described thus: small-molecule microarray binders of probe aXIP, primary screen, biochemical, NeuroSMM set, 635/667 nm fluorescence (AID 1119).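 Note: probe is the protein aXip251-270 applied at 1 µg/mL to compound-printed slides; binding of probe to printed compounds measured as 667 nm fluorescence plus signal to noise.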 To be noted: higher = more signal, called active from +8 up or from −8 down.
A short description of assay [2]: small-molecule binders of probe aNOTCH3, primary screen, biochemical, small-molecule microarray, 635/667 nm fluorescence (AID 1120).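 Note: probe is a biotin-tagged antibody raised against NOTCH3 rather than NOTCH3 protein; score merges spot fluorescence near 667 nm with spot signal to noise.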 The conditions noted are these: higher = more signal.
The nature of assay [3]: small-molecule binders of probe aNOTCH2, primary screen, biochemical, small-molecule microarray, 635/667 nm fluorescence (AID 1121).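 Note: score merges feature fluorescence read at 667 nm with its signal to noise.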 To be noted: higher = more signal.
Assay [4] concerns the target Carbonic anhydrase 2 (Homo sapiens) (UniProt P00918). As to the kind of experiment: CAII small-molecule binders, profiling panel, biochemical, small-molecule microarray, Alexa647-labelled CAII (AID 1122). The conditions noted are these: CAII-A647 binding fluorescence, higher = more signal.
Assay [5] can be described thus: COS7 lysate on small-molecule microarray, probe aHis, 635 nm (AID 1123).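 Note: z-score combines 667nm fluorescence intensity with signal-to-noise per printed compound spot.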 The conditions noted are these: COS7 cell lysate, fluorescence, higher = more signal.
The nature of assay [6]: compound binding in COS7 lysate, probe aLAP1, primary screen, cell lysate, small-molecule microarray (AID 1124).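 Note: lysate comes from COS7 cells expressing LAP1 and is applied at 0.3 µg/mL; score merges spot fluorescence near 667 nm with signal-to-noise over triplicate slides.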 The conditions noted are these: probe aLAP1, fluorescence, higher = more signal.
The subject of the next assay is Sam68 (KHDRBS1). Put plainly: Sam68 small-molecule binders, primary screen, biochemical, small-molecule microarray, 635 nm fluorescence (AID 1125).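 Note: score merges 667 nm channel intensity with signal to noise over triplicate slides.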 The conditions noted are these: small-molecule microarray binding, higher = more signal.
Assay [7] concerns Chordin-like protein 2 (CHRDL2). As to the kind of experiment: CHRDL2 small-molecule binders, primary screen, biochemical, small-molecule microarray, 635 nm fluorescence (AID 1126).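 Note: printed compound slides probed with Chrdl2 protein at 4 µg/mL for 1 h at 4 C; score merges 667 nm emission intensity with signal to noise over three replicate slides.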 To be noted: small-molecule microarray binding, fluorescence 635 nm; higher = more signal.
Assay [8] has as its target Concanavalin-A (Canavalia ensiformis) (UniProt P02866). As to the kind of experiment: ConA small-molecule binders, primary screen, artefact control for SMM control protein annotation, biochemical, small-molecule microarray, Alexa647 label, 635 nm (AID 1127).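 Note: z combines 667 nm emission intensity with signal-to-noise across three replicate slides.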 The conditions noted are these: ConA-A647 binding fluorescence, higher = more signal.
Assay [9] is described as follows: anti-His antibody binders, primary screen, artefact control for SMM control protein annotation, biochemical, small-molecule microarray, 635 nm fluorescence (AID 1128).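 Note: score merges feature fluorescence with signal-to-noise for each printed compound spot.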 The conditions noted are these: anti-His Alexa647 antibody binding, higher = more signal.
Assay [10] relates to Human papillomavirus type 1a E7 protein (residues 1-88). Put plainly: HPV1a E7 small-molecule binders, primary screen, biochemical, small-molecule microarray, residues 1-88, 635 nm (AID 1129). The conditions noted are these: small-molecule microarray binding, fluorescence 635 nm; higher = more signal.
The target in assay [11] is Focal adhesion kinase 1 (Homo sapiens) (UniProt Q05397). As to the kind of experiment: small-molecule microarray binders of FAK, primary screen, biochemical, 635/667 nm fluorescence, BSA, DTT (AID 1130).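 Note: composite of spot emission at 667 nm and signal to noise over triplicate slides.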 The conditions noted are these: PTK2 binding, 635 nm fluorescence, higher = more signal.
The test system of assay [12] is Fibrinogen (Alexa647-labelled). As to the kind of experiment: fibrinogen binders on compound microarrays, profiling panel, artefact control for SMM control-protein annotation, biochemical, small-molecule microarray, 635/667 nm fluorescence (AID 1131).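 Note: z-score merges 667 nm fluorescence with per-spot signal-to-noise over triplicate slides.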 The conditions noted are these: fibrinogen-A647 binding fluorescence, higher = more signal.
Assay [13] addresses Follistatin (Homo sapiens) (UniProt P19883). Put plainly: follistatin binders on small-molecule microarrays, primary screen, biochemical, small-molecule microarray, 635/667 nm fluorescence (AID 1132). The conditions noted are these: FST binding, 635 nm fluorescence, higher = more signal.
Assay [14] has as its target Fibroblast growth factor 2 (Homo sapiens) (UniProt P09038). Put plainly: FGF2 binders on small-molecule microarrays, primary screen, biochemical, small-molecule microarray, 635/667 nm fluorescence (AID 1133). The conditions noted are these: small-molecule microarray binding, FGF2, fluorescence 635/667; higher = more signal.
Assay [15] is described as follows: mitochondrial membrane potential change in A549 cells, profiling panel, cell-based, JC-1 fluorescence, basal, 24 h, 100 nL (AID 1138).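 Note: A549 lung adenocarcinoma cells under basal conditions with no added stimulus; test concentration not given here.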 To be noted: higher = more signal.
In a further assay the test system is Lefty1. Put plainly: Lefty1 binders on small-molecule microarrays, primary screen, biochemical, small-molecule microarray, 635/667 nm fluorescence (AID 1139). The conditions noted are these: small-molecule microarray binding, fluorescence 635/667; higher = more signal.
Assay [16] relates to wheat germ agglutinin (Triticum aestivum), Alexa647-labelled. Put plainly: wheat germ agglutinin binders on compound microarrays, profiling panel, artefact control for SMM control-protein annotation, biochemical, small-molecule microarray, 635/667 nm fluorescence (AID 1140).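 Note: score merges 667 nm feature emission with signal to noise over triplicate slides.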 To be noted: WGA-A647 binding, 635 nm fluorescence, higher = more signal.
In assay [17] the target is Luciferin 4-monooxygenase (Photinus pyralis) (UniProt P08659). As to the kind of experiment: firefly luciferase enzyme inhibitors, primary screen, biochemical, luminescence, purified enzyme, 2006 set (AID 1141).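 Note: cell-free assay with purified firefly luciferase at 100 ng per well in PBS; test concentration not given here.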 The conditions noted are these: SteadyGlo luminescence, 30 min, higher = more signal, called active from +8 up or from −8 down.

Structures are written as SMILES. Activity calls are given as the source filed them.

Chain of Albumin (Bos taurus) (P02769 whole entry, looked up): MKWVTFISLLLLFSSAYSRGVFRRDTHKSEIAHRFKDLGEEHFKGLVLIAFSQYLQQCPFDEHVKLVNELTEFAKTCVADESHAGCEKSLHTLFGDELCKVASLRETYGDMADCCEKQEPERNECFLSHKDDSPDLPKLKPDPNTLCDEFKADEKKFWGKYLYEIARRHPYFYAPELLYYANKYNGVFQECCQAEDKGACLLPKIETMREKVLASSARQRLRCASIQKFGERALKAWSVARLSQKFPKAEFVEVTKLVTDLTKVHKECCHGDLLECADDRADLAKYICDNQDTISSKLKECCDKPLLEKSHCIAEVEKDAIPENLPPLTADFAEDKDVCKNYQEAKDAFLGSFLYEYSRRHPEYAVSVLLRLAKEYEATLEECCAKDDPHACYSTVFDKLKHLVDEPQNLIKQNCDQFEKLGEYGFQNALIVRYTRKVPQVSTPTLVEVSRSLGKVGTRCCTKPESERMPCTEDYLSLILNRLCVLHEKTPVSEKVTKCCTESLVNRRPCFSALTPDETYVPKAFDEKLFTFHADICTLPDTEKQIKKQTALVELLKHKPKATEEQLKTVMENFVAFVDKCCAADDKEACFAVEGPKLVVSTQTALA
Chain of Follistatin (Homo sapiens) (P19883 whole entry, looked up): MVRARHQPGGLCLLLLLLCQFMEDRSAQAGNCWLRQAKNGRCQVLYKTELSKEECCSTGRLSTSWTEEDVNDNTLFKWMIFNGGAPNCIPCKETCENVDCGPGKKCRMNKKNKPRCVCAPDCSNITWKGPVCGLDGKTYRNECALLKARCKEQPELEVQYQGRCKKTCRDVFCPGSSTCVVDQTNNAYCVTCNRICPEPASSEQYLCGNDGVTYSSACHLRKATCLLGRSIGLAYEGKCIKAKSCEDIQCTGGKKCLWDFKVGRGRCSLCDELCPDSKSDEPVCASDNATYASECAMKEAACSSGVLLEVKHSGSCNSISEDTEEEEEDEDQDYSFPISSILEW
Chain of Luciferin 4-monooxygenase (Photinus pyralis) (P08659 whole entry, looked up): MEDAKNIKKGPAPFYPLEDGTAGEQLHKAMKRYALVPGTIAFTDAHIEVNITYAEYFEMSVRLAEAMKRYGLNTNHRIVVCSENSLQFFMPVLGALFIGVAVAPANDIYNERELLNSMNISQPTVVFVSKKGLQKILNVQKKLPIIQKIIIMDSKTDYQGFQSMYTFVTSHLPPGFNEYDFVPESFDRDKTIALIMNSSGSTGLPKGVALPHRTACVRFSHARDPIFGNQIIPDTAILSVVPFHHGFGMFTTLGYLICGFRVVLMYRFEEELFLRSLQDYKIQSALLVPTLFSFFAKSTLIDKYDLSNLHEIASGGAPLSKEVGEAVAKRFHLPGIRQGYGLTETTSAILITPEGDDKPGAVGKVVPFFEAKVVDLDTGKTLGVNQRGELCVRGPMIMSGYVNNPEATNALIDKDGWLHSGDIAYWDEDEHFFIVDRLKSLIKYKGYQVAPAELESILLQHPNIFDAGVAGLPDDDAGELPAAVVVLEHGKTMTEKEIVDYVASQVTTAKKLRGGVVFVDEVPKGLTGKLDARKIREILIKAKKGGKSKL
Chain of Fibroblast growth factor 2 (Homo sapiens) (P09038 whole entry, looked up): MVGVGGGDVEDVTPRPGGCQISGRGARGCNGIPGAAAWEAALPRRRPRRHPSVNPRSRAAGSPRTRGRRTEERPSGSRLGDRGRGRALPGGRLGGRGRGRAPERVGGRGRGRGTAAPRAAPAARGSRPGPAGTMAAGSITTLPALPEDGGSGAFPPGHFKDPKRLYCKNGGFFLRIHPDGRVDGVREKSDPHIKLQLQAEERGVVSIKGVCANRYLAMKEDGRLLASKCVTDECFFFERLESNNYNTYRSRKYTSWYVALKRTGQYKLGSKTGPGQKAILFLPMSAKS
Chain of Focal adhesion kinase 1 (Homo sapiens) (Q05397 whole entry, looked up): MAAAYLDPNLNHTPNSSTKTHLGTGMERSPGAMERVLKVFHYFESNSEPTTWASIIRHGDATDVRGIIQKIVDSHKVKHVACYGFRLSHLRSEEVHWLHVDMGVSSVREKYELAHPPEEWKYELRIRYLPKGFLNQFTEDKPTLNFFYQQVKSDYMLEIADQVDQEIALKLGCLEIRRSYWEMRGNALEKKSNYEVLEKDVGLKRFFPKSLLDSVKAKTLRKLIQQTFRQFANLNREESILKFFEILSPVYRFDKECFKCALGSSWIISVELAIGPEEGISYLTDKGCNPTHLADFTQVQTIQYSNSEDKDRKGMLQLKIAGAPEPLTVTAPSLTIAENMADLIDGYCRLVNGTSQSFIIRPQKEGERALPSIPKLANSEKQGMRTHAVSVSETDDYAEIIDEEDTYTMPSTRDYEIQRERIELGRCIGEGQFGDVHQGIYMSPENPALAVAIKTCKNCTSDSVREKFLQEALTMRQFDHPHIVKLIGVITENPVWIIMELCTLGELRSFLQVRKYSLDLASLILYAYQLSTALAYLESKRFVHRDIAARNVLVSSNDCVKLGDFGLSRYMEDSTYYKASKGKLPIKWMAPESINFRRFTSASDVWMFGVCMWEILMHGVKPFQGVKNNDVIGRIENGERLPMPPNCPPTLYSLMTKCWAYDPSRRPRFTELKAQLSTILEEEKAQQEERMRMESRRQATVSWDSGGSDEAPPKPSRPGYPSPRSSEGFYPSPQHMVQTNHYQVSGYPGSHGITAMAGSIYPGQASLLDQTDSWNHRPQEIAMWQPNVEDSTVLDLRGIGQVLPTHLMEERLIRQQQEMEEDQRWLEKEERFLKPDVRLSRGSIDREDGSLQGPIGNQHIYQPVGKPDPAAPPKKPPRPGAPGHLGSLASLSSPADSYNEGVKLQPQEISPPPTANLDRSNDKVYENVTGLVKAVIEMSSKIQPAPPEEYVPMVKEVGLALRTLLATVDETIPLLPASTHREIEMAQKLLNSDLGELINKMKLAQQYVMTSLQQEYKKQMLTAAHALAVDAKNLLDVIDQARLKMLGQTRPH
Chain of Concanavalin-A (Canavalia ensiformis) (P02866 whole entry, looked up): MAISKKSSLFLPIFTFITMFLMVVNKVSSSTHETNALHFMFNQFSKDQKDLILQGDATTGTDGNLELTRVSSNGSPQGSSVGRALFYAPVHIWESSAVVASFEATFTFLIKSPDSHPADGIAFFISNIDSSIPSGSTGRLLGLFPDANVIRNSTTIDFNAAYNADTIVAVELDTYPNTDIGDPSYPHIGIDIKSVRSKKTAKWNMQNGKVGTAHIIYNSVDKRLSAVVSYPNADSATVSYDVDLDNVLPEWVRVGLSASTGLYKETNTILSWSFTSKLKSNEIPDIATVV

`CCCCC(CC)C(O)C1C=CC2C(=O)N(c3ccccc3)C(=O)C2N1Nc1ccccc1` (stereo not given): the composite z-score in the assay with Albumin (Bos taurus) was 0.83; in assay [2], 0.206; in [3], -0.122; in assay [4], 0.665; in [5], 2.28; in assay [6], 0.297. For the same compound, the composite z-score was 0.883 in the assay on Sam68 (KHDRBS1); -0.804 in [7]; 0.964 in assay [8]; 0.804 in assay [9]; 1.19 in assay [10]; 0.462 in assay [11]. Also, the composite z-score in assay [12] is 0.881; in [13], 0.858; in [14], -0.411; in the assay with Lefty1 it was -0.249; in assay [16], 1.15. Besides, the composite Z-score in assay [1] is 0.392 (inactive). The values for the z-score in assay [15] and in assay [17] were -0.99 and -0.15 (inactive), respectively.

With `C=C[C@@H](COC(C)=O)N(Cc1ccc([N+](=O)[O-])cc1)S(=O)(=O)c1ccc(Br)cc1`, the composite z-score with Albumin (Bos taurus) was 0.812; in assay [2], -0.0647; in assay [3] it was -0.0089; in assay [4] it was 0.448; in [5] it was 0.432; in [6], 0.442. Also, the composite z-score is 0.573 in the assay with Sam68 (KHDRBS1); 0.241 in assay [7]; 1.11 in assay [8]; 1.6 in assay [9]; 1.17 in assay [10]; 0.079 in assay [11]. Moreover, the composite z-score in assay [12] worked out at 0.958; in assay [13] it was 0.631; in [14], 0.54; in the assay on Lefty1, 0.321; in [16] it was 1.09. Besides, in [1], the composite Z-score is 0.181 (inactive). Also, the z-score in assay [15] is 1.6; in assay [17] it was -1.19 (inactive).

With `NCCCCCCNC(=O)[C@H]1C[C@H]2C(=O)NCC(=O)N2[C@H]1c1cccc(OCCO)c1`, the composite z-score is -0.512 with Albumin (Bos taurus); -0.0311 in [2]; -0.153 in [3]; 0.536 in assay [4]; 1.07 in assay [5]; 0.295 in assay [6]. Besides, the composite z-score with Sam68 (KHDRBS1) stood at 1.29; in assay [7], 1.37; in assay [8], 1.1; in assay [9] it was 0.869; in assay [10], 0.858; in assay [11] it was 0.215. Besides, the composite z-score in assay [12] worked out at 0.794; in assay [13] it was 1.24; in assay [14] it was 1.55; with Lefty1 it was 1.04; in [16] it was 1.08. In addition, the composite Z-score in assay [1] was 0.727 (inactive). Further, the z-score in assay [15] was 1.85; in assay [17] it was -1.7 (inactive).

On to `Cc1ccc(F)cc1S(=O)(=O)N[C@@H]1CCN(Cc2ccc(-c3ccccc3)cc2)C1`, for which the composite z-score in the assay with Albumin (Bos taurus) was 0.413; in [2], -0.126; in assay [3] it was -0.0598; in [4], 0.482; in assay [5], 0.249; in assay [6] it was 0.625. Moreover, the composite z-score with Sam68 (KHDRBS1) is 0.581; in assay [7], 0.776; in assay [8], -0.0888; in [9], -0.0798; in [10], 0.517; in assay [11], 0.377. Further, the composite z-score in assay [12] is -0.0516; in assay [13] it was 0.646; in assay [14], 0.424; in the assay on Lefty1, 0.292; in assay [16] it was -0.108. The composite Z-score in assay [1] was -0.569 (inactive). Besides, the z-score in [15] was 0.225; in assay [17], 0.715 (inactive).

Regarding `C#CCN(C(/C=C/c1ccccc1)CO)C(C(=O)O)c1ccccc1` (stereo not given), the composite z-score in the assay with Albumin (Bos taurus) was -0.56; in assay [2] it was -0.389; in [3], -0.181; in assay [4] it was -0.199; in [5] it was -0.21; in assay [6], -0.0599. The composite z-score is -1.12 in the assay with Sam68 (KHDRBS1); 0.0041 in assay [7]; 0.0529 in assay [8]; -0.375 in assay [9]; -1.19 in assay [10]; 0.492 in [11]. Besides, the composite z-score in assay [12] was 0.116; in assay [13], -0.523; in assay [14] it was -0.354; in the assay on Lefty1, -0.346; in [16], -0.0819. In addition, the composite Z-score in assay [1] is 0.535 (inactive). Further, the z-score in assay [15] is -1.04; in assay [17] it was -0.104 (inactive).

For `CCCCC=C[C@@H](NC(=O)c1ccco1)c1ccccc1`, the composite z-score with Albumin (Bos taurus) is 0.844; in assay [2], -0.0947; in assay [3] it was -0.0419; in assay [4], -0.406; in assay [5], 0.0455; in assay [6], -0.358. In addition, the composite z-score was -0.708 in the assay on Sam68 (KHDRBS1); -0.134 in assay [7]; 1.01 in assay [8]; 0.34 in assay [9]; -1.19 in assay [10]; -0.0668 in assay [11]. In addition, the composite z-score in assay [12] is 1.01; in assay [13], 0.487; in assay [14] it was 0.133; in the assay on Lefty1, -0.337; in assay [16], 0.653. Also, the composite Z-score in assay [1] is -0.474 (inactive). For the same compound, the z-score in assay [15] was -0.881; in assay [17], 2.18 (inactive).
